# Experimental data reported in the supplement of paper PMC12282887.
# ± gives the standard deviation of the averaged measurements.
# Test system: E. coli BW25113 marRABp lux reporter
# Assay: promoter activity interaction Z-score (Lux/OD deviation from empty-vector control); higher = stronger promoter induction by the compound
# Procedure: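 E. coli BW25113 (wild type or ΔmarA/ΔsoxS/Δrob) carrying pTU175 luxCDABE promoter reporters was grown in LB in 384-well plates at 37°C with each of 94 compounds at 4 two-fold concentrations, in biological duplicates. Luminescence and OD600 were read every 30 min for 12 h and integrated as AUC over 8 h (0-8 h WT, 1-9 h mutants). Lux AUC was divided by OD AUC; the interaction score is the residual of a Huber robust fit of each promoter against the empty-vector control, then Z-transformed per promoter.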
structure (smiles),measurement,setting,value
O=C1CN(/N=C/c2ccc([N+](=O)[O-])o2)C(=O)N1 [Nitrofurantoin],promoter activity interaction Z-score,"0.45 µg/ml, genetic background: wild type",0.183 ± 0.32
same,promoter activity interaction Z-score,"0.45 µg/ml, genetic background: ΔmarA",0.105 ± 0.23
same,promoter activity interaction Z-score,"0.45 µg/ml, genetic background: Δrob",0.131 ± 0.13
same,promoter activity interaction Z-score,"0.45 µg/ml, genetic background: ΔsoxS",0.198 ± 0.24
same,promoter activity interaction Z-score,"0.89 µg/ml, genetic background: wild type",0.503 ± 0.047
same,promoter activity interaction Z-score,"0.89 µg/ml, genetic background: ΔmarA",0.249 ± 0.27
same,promoter activity interaction Z-score,"0.89 µg/ml, genetic background: Δrob",0.252 ± 0.052
same,promoter activity interaction Z-score,"0.89 µg/ml, genetic background: ΔsoxS",0.0792 ± 0.11
same,promoter activity interaction Z-score,"1.8 µg/ml, genetic background: wild type",1.04 ± 0.38
same,promoter activity interaction Z-score,"1.8 µg/ml, genetic background: ΔmarA",0.658 ± 0.16
same,promoter activity interaction Z-score,"1.8 µg/ml, genetic background: Δrob",1.16 ± 0.11
same,promoter activity interaction Z-score,"1.8 µg/ml, genetic background: ΔsoxS",0.447 ± 0.016
same,promoter activity interaction Z-score,"3.6 µg/ml, genetic background: wild type",7.36 ± 0.64
same,promoter activity interaction Z-score,"3.6 µg/ml, genetic background: ΔmarA",4.45 ± 1.7
same,promoter activity interaction Z-score,"3.6 µg/ml, genetic background: Δrob",12.8 ± 0.43
same,promoter activity interaction Z-score,"3.6 µg/ml, genetic background: ΔsoxS",12.2
NC[C@H](O)c1ccc(O)c(O)c1 [Noradrenalin],promoter activity interaction Z-score,"20 µg/ml, genetic background: wild type",0.189 ± 0.16
same,promoter activity interaction Z-score,"20 µg/ml, genetic background: ΔmarA",0.444 ± 0.053
same,promoter activity interaction Z-score,"20 µg/ml, genetic background: Δrob",0.108 ± 0.12
same,promoter activity interaction Z-score,"20 µg/ml, genetic background: ΔsoxS",0.239 ± 0.13
same,promoter activity interaction Z-score,"39.9 µg/ml, genetic background: wild type",0.0664 ± 0.085
same,promoter activity interaction Z-score,"39.9 µg/ml, genetic background: ΔmarA",0.371 ± 0.24
same,promoter activity interaction Z-score,"39.9 µg/ml, genetic background: Δrob",0.256 ± 0.08
same,promoter activity interaction Z-score,"39.9 µg/ml, genetic background: ΔsoxS",0.078 ± 0.037
same,promoter activity interaction Z-score,"79.8 µg/ml, genetic background: wild type",0.253 ± 0.15
same,promoter activity interaction Z-score,"79.8 µg/ml, genetic background: ΔmarA",-0.0312 ± 0.044
same,promoter activity interaction Z-score,"79.8 µg/ml, genetic background: Δrob",-0.0145 ± 0.019
same,promoter activity interaction Z-score,"79.8 µg/ml, genetic background: ΔsoxS",0.36 ± 0.27
same,promoter activity interaction Z-score,"159.6 µg/ml, genetic background: wild type",0.17 ± 0.12
same,promoter activity interaction Z-score,"159.6 µg/ml, genetic background: ΔmarA",-0.0497 ± 0.011
same,promoter activity interaction Z-score,"159.6 µg/ml, genetic background: Δrob",0.0596 ± 0.2
same,promoter activity interaction Z-score,"159.6 µg/ml, genetic background: ΔsoxS",0.217 ± 0.22
O=c1[nH]c(=O)c2[nH]c(O)nc2[nH]1 [Sodium urate],promoter activity interaction Z-score,"28.4 µg/ml, genetic background: wild type",-0.098 ± 0.014
same,promoter activity interaction Z-score,"28.4 µg/ml, genetic background: ΔmarA",-0.367 ± 0.46
same,promoter activity interaction Z-score,"28.4 µg/ml, genetic background: Δrob",-0.0815 ± 0.3
same,promoter activity interaction Z-score,"28.4 µg/ml, genetic background: ΔsoxS",-0.136 ± 0.38
same,promoter activity interaction Z-score,"56.8 µg/ml, genetic background: wild type",-0.215 ± 0.019
same,promoter activity interaction Z-score,"56.8 µg/ml, genetic background: ΔmarA",-0.183 ± 0.45
same,promoter activity interaction Z-score,"56.8 µg/ml, genetic background: Δrob",-0.209 ± 0.11
same,promoter activity interaction Z-score,"56.8 µg/ml, genetic background: ΔsoxS",-0.198 ± 0.26
same,promoter activity interaction Z-score,"113.7 µg/ml, genetic background: wild type",0.0146 ± 0.11
same,promoter activity interaction Z-score,"113.7 µg/ml, genetic background: ΔmarA",-0.285 ± 0.48
same,promoter activity interaction Z-score,"113.7 µg/ml, genetic background: Δrob",-0.227 ± 0.062
same,promoter activity interaction Z-score,"113.7 µg/ml, genetic background: ΔsoxS",-0.19 ± 0.33
same,promoter activity interaction Z-score,"227.3 µg/ml, genetic background: wild type",-0.107 ± 0.15
same,promoter activity interaction Z-score,"227.3 µg/ml, genetic background: ΔmarA",0.16 ± 0.43
same,promoter activity interaction Z-score,"227.3 µg/ml, genetic background: Δrob",-0.0974 ± 0.043
same,promoter activity interaction Z-score,"227.3 µg/ml, genetic background: ΔsoxS",-0.0308 ± 0.28
